{
  "source": "PubChem BioAssay (NCI)",
  "note": "This is part of a sample that, as a whole, favours compounds with a hit. Of some 83,000 tested, about 20% had one in any assay.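 Single-concentration screen, 48 h exposure, 96-well plates. Endpoint: percent growth. Below 10 = active.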 Active and inactive are the calls of the source.",
  "data": [
    {"system": "BT-549 breast", "assay": "NCI-60 one-dose screen, 48 h (100 = growth as untreated, 0 = no growth, -100 = all killed)", "conditions": "10 µM unless noted", "values": [
      {"smiles": "Brc1ccc2[nH]cc(-c3cncn3CCc3ccccc3)c2c1", "growth": "41.3% (inactive)"},
      {"smiles": "CN(CCN(C)c1ccc(C(=N)N)cc1)c1ccc(C(=N)N)cc1", "growth": "86% (inactive)"},
      {"smiles": "Nc1ccccc1NC(=O)c1ccc(-n2nc(-c3ccccc3)c3ccccc32)cc1", "growth": "-92.3% (active)"},
      {"smiles": "CC(C)(C)c1cc(/C=N/NC(=O)c2ccccc2NC(=O)c2cccs2)c(O)c(C(C)(C)C)c1", "growth": "57.4% (inactive)"},
      {"smiles": "CCCCCCCCO/N=C\\c1c2c(O)c3c(O)c(C)c4c(c3c1O)C(=O)C(C)(O/C=C\\C(OC)C(C)C(OC(C)=O)C(C)C(O)C(C)C(O)C(C)/C=C\\C=C(\\C)C(=O)N2)O4", "note": "(stereo unspecified)", "growth": "45.9% (inactive)"},
      {"smiles": "O=C1CC(=O)OC(c2ccc([N+](=O)[O-])cc2)O1", "growth": "51.4% (inactive)"},
      {"smiles": "CN1CCN(c2ccc(NC3=C(Cl)C(=O)c4ncccc4C3=O)cc2C(F)(F)F)CC1", "growth": "89.8% (inactive)"},
      {"smiles": "O=C(c1nc2ccccc2[nH]1)C1C(c2ccc(Br)cc2)C2CC3CCCC[C@H]3N2[C@@]12C(=O)Nc1cc(Cl)ccc12", "note": "(stereo partly specified)", "growth": "71.6% (inactive)"},
      {"smiles": "N=C(N)c1ccc(OCCCCCCCCCCOc2ccc(C(=N)N)cc2)cc1", "growth": "-84.5% (active)"},
      {"smiles": "CNC(=O)c1cc(Cn2nc(C)c(NC(=O)Nc3ccc(Cl)c(C(F)(F)F)c3)c2C)ccn1", "growth": "98.6% (inactive)"},
      {"smiles": "O=S(=O)(Nc1ccc(-n2cnc3cc(-c4ccc(O)cc4)ccc32)cc1)c1ccccc1", "growth": "94.3% (inactive)"},
      {"smiles": "O=C(N/N=C/c1ccc(Oc2ccccc2)cc1)c1cnn2c1NC(c1ccccc1)C2", "note": "(stereo unspecified)", "growth": "81.1% (inactive)"},
      {"smiles": "COc1cc(/C(C)=C(\\c2ccc(Cl)cc2)c2ccc(OCCN3CCCC3)cc2)ccc1F", "growth": "79.1% (inactive)"},
      {"smiles": "N#CC1C(C#N)C(C(=O)c2ccc(Br)cc2)N2c3ccccc3C=CC12", "note": "(stereo unspecified)", "growth": "93.2% (inactive)"},
      {"smiles": "CC(Sc1nc2sc3c(c2c(=O)n1-c1ccc(Cl)cc1)CCCC3)C(=O)Nc1nc(-c2ccc(Br)cc2)cs1", "note": "(stereo unspecified)", "growth": "90.3% (inactive)"},
      {"smiles": "COc1cc2c(cc1OC)C(=O)/C(=C/c1cc(C)c(O)c(C)c1)S2", "growth": "36.9% (inactive)"},
      {"smiles": "O=C1/C=C/[C@@H](O)[C@@H]2C[C@@H](O)C[C@H]2/C=C/CCC[C@H](CCc2cccc3ccccc23)O1", "growth": "13.5% (inactive)"},
      {"smiles": "COc1ccc(C/C(=C(\\C)c2ccc(OCCN3CCCC3)cc2)c2ccc(OCCN3CCCC3)cc2)cc1", "growth": "85% (inactive)"},
      {"smiles": "CC1=CCC(OC(=O)C(C)(O)CCC(O)(C(=O)OC2(C)C=CC(O)(C(C)C)CC2)C(C)C)(C(C)C)CC1", "note": "(stereo unspecified)", "growth": "114% (inactive)"},
      {"smiles": "CC(C)c1ccc(Nc2ccc3c(OCCCN4CCN(C)CC4)cccc3n2)cc1", "growth": "79.6% (inactive)"},
      {"smiles": "CCCOc1ccc(/C=N/Nc2cc(C)nc3ccc(Cl)cc23)cc1", "growth": "102% (inactive)"},
      {"smiles": "CC(Oc1ccc(C(=O)O)cc1C(F)(F)F)c1ccc(Oc2ccccc2)cn1", "note": "(stereo unspecified)", "growth": "89.1% (inactive)"},
      {"smiles": "COc1ccc(NC(=O)c2cc(NCc3cc(O)ccc3O)ccc2O)cc1", "growth": "71.8% (inactive)"},
      {"smiles": "ClC1=C(Br)C(Br)(Br)C(=C(Br)Br)C1(Br)Br", "growth": "113% (inactive)"},
      {"smiles": "COc1cccc(-c2nc3occn3c2-c2ccnc(NCCCNS(=O)(=O)c3ccc(C(F)(F)F)cc3)n2)c1", "growth": "93.4% (inactive)"},
      {"smiles": "Cn1nc(CC#N)c2c(=N)n(N)cnc21", "growth": "122% (inactive)"},
      {"smiles": "N#C/C(=C\\c1ccc(C(F)(F)F)cc1)c1cc2ccccc2[nH]1", "growth": "94.1% (inactive)"},
      {"smiles": "CCCCCCCCOc1ccc(/C=N/Nc2cc(C)nc3ccc(Br)cc23)cc1", "growth": "95.6% (inactive)"},
      {"smiles": "CC(=O)N1N=C(c2ccc(-n3ccc(C(F)(F)F)n3)c(F)c2)CC1c1ccc[nH]1", "note": "(stereo unspecified)", "growth": "111% (inactive)"},
      {"smiles": "COc1cc(-c2csc(NC(=O)c3cc(F)cc(C(F)(F)F)c3)n2)cc(OC)c1OC", "growth": "41.2% (inactive)"},
      {"smiles": "COc1cc(/C=C/C(=O)c2nc3cc(F)ccc3nc2C)cc(OC)c1OC", "growth": "112% (inactive)"},
      {"smiles": "N#Cc1cc(-c2nc3ccccc3s2)c(=O)n(NS(=O)(=O)c2ccccc2)c1N", "growth": "98.2% (inactive)"},
      {"smiles": "CC(C)N1C(=O)S/C(=C2/SC(=O)N(C(C)C)C2=O)C1=O", "growth": "93.6% (inactive)"},
      {"smiles": "O=C(/C=C/c1ccc[nH]1)c1ccc(-n2ccc(C(F)(F)F)n2)c(F)c1", "growth": "-2.69% (active)"},
      {"smiles": "Nc1c(C(=O)Nc2cccc3cnccc23)sc2nc3c(cc12)C(=O)CCC3", "growth": "83.4% (inactive)"},
      {"smiles": "COc1ccc(Cc2cnc(NC(=O)c3ccc4c(c3)OCCO4)s2)cc1", "growth": "43.6% (inactive)"},
      {"smiles": "Cc1ccc(NC(=O)c2cc(-c3nc4ccccc4s3)c(=O)n(NS(=O)(=O)c3ccc(Cl)cc3)c2N)cc1", "growth": "115% (inactive)"},
      {"smiles": "COc1cc(-c2n/c(=C\\c3c(O)[nH]c4ccc(Cl)cc34)cc3c2=Nc2ccccc2-3)ccc1F", "growth": "85.9% (inactive)"}
    ]},
    {"system": "MDA-MB-435 melanoma", "assay": "NCI-60 one-dose screen, 48 h (100 = growth as untreated, 0 = no growth, -100 = all killed)", "conditions": "10 µM unless noted", "values": [
      {"smiles": "Brc1ccc2[nH]cc(-c3cncn3CCc3ccccc3)c2c1", "growth": "57.5% (inactive)"},
      {"smiles": "CN(CCN(C)c1ccc(C(=N)N)cc1)c1ccc(C(=N)N)cc1", "growth": "90.5% (inactive)"},
      {"smiles": "Nc1ccccc1NC(=O)c1ccc(-n2nc(-c3ccccc3)c3ccccc32)cc1", "growth": "92.2% (inactive)"},
      {"smiles": "CC(C)(C)c1cc(/C=N/NC(=O)c2ccccc2NC(=O)c2cccs2)c(O)c(C(C)(C)C)c1", "growth": "51.8% (inactive)"},
      {"smiles": "CCCCCCCCO/N=C\\c1c2c(O)c3c(O)c(C)c4c(c3c1O)C(=O)C(C)(O/C=C\\C(OC)C(C)C(OC(C)=O)C(C)C(O)C(C)C(O)C(C)/C=C\\C=C(\\C)C(=O)N2)O4", "note": "(stereo unspecified)", "growth": "13.5% (inactive)"},
      {"smiles": "O=C1CC(=O)OC(c2ccc([N+](=O)[O-])cc2)O1", "growth": "-27.9% (active)"},
      {"smiles": "CN1CCN(c2ccc(NC3=C(Cl)C(=O)c4ncccc4C3=O)cc2C(F)(F)F)CC1", "growth": "-62.5% (active)"},
      {"smiles": "O=C(c1nc2ccccc2[nH]1)C1C(c2ccc(Br)cc2)C2CC3CCCC[C@H]3N2[C@@]12C(=O)Nc1cc(Cl)ccc12", "note": "(stereo partly specified)", "growth": "23.7% (inactive)"},
      {"smiles": "N=C(N)c1ccc(OCCCCCCCCCCOc2ccc(C(=N)N)cc2)cc1", "growth": "-94.6% (active)"},
      {"smiles": "CNC(=O)c1cc(Cn2nc(C)c(NC(=O)Nc3ccc(Cl)c(C(F)(F)F)c3)c2C)ccn1", "growth": "100% (inactive)"},
      {"smiles": "O=S(=O)(Nc1ccc(-n2cnc3cc(-c4ccc(O)cc4)ccc32)cc1)c1ccccc1", "growth": "98.5% (inactive)"},
      {"smiles": "O=C(N/N=C/c1ccc(Oc2ccccc2)cc1)c1cnn2c1NC(c1ccccc1)C2", "note": "(stereo unspecified)", "growth": "4.46% (active)"},
      {"smiles": "COc1cc(/C(C)=C(\\c2ccc(Cl)cc2)c2ccc(OCCN3CCCC3)cc2)ccc1F", "growth": "51.3% (inactive)"},
      {"smiles": "N#CC1C(C#N)C(C(=O)c2ccc(Br)cc2)N2c3ccccc3C=CC12", "note": "(stereo unspecified)", "growth": "16% (inactive)"},
      {"smiles": "CC(Sc1nc2sc3c(c2c(=O)n1-c1ccc(Cl)cc1)CCCC3)C(=O)Nc1nc(-c2ccc(Br)cc2)cs1", "note": "(stereo unspecified)", "growth": "102% (inactive)"},
      {"smiles": "COc1cc2c(cc1OC)C(=O)/C(=C/c1cc(C)c(O)c(C)c1)S2", "growth": "-9.36% (active)"},
      {"smiles": "O=C1/C=C/[C@@H](O)[C@@H]2C[C@@H](O)C[C@H]2/C=C/CCC[C@H](CCc2cccc3ccccc23)O1", "growth": "6.06% (active)"},
      {"smiles": "COc1ccc(C/C(=C(\\C)c2ccc(OCCN3CCCC3)cc2)c2ccc(OCCN3CCCC3)cc2)cc1", "growth": "-77.2% (active)"},
      {"smiles": "CC1=CCC(OC(=O)C(C)(O)CCC(O)(C(=O)OC2(C)C=CC(O)(C(C)C)CC2)C(C)C)(C(C)C)CC1", "note": "(stereo unspecified)", "growth": "104% (inactive)"},
      {"smiles": "CC(C)c1ccc(Nc2ccc3c(OCCCN4CCN(C)CC4)cccc3n2)cc1", "growth": "22.6% (inactive)"},
      {"smiles": "CCCOc1ccc(/C=N/Nc2cc(C)nc3ccc(Cl)cc23)cc1", "growth": "-40.4% (active)"},
      {"smiles": "CC(Oc1ccc(C(=O)O)cc1C(F)(F)F)c1ccc(Oc2ccccc2)cn1", "note": "(stereo unspecified)", "growth": "77.4% (inactive)"},
      {"smiles": "COc1ccc(NC(=O)c2cc(NCc3cc(O)ccc3O)ccc2O)cc1", "growth": "99.7% (inactive)"},
      {"smiles": "ClC1=C(Br)C(Br)(Br)C(=C(Br)Br)C1(Br)Br", "growth": "107% (inactive)"},
      {"smiles": "COc1cccc(-c2nc3occn3c2-c2ccnc(NCCCNS(=O)(=O)c3ccc(C(F)(F)F)cc3)n2)c1", "growth": "76.3% (inactive)"},
      {"smiles": "Cn1nc(CC#N)c2c(=N)n(N)cnc21", "growth": "107% (inactive)"},
      {"smiles": "N#C/C(=C\\c1ccc(C(F)(F)F)cc1)c1cc2ccccc2[nH]1", "growth": "97.1% (inactive)"},
      {"smiles": "CCCCCCCCOc1ccc(/C=N/Nc2cc(C)nc3ccc(Br)cc23)cc1", "growth": "64.7% (inactive)"},
      {"smiles": "CC(=O)N1N=C(c2ccc(-n3ccc(C(F)(F)F)n3)c(F)c2)CC1c1ccc[nH]1", "note": "(stereo unspecified)", "growth": "99.8% (inactive)"},
      {"smiles": "COc1cc(-c2csc(NC(=O)c3cc(F)cc(C(F)(F)F)c3)n2)cc(OC)c1OC", "growth": "-16.2% (active)"},
      {"smiles": "COc1cc(/C=C/C(=O)c2nc3cc(F)ccc3nc2C)cc(OC)c1OC", "growth": "75% (inactive)"},
      {"smiles": "N#Cc1cc(-c2nc3ccccc3s2)c(=O)n(NS(=O)(=O)c2ccccc2)c1N", "growth": "102% (inactive)"},
      {"smiles": "CC(C)N1C(=O)S/C(=C2/SC(=O)N(C(C)C)C2=O)C1=O", "growth": "100% (inactive)"},
      {"smiles": "O=C(/C=C/c1ccc[nH]1)c1ccc(-n2ccc(C(F)(F)F)n2)c(F)c1", "growth": "99.3% (inactive)"},
      {"smiles": "Nc1c(C(=O)Nc2cccc3cnccc23)sc2nc3c(cc12)C(=O)CCC3", "growth": "7.12% (active)"},
      {"smiles": "COc1ccc(Cc2cnc(NC(=O)c3ccc4c(c3)OCCO4)s2)cc1", "growth": "4.11% (active)"},
      {"smiles": "Cc1ccc(NC(=O)c2cc(-c3nc4ccccc4s3)c(=O)n(NS(=O)(=O)c3ccc(Cl)cc3)c2N)cc1", "growth": "99.4% (inactive)"},
      {"smiles": "COc1cc(-c2n/c(=C\\c3c(O)[nH]c4ccc(Cl)cc34)cc3c2=Nc2ccccc2-3)ccc1F", "growth": "21.3% (inactive)"}
    ]}
  ]
}
